# Experimental data from PubChem BioAssay (NCATS).
# A number with no mark means an inactive call. Results filed as inconclusive are left out. Where a call stands in place of a potency, no number is given. Calls of active or inactive are those of the source. Unless noted, the call rests on the fitted dose curve; in most records, active means well fitted curve in the direction sought with a large enough effect; inconclusive means small, poorly fitted or top-dose-only effect, or another doubt; inactive means no such curve, though single readings can be large; an effect the other way counts as inactive or inconclusive.
# Tests used:
# [1] = AP1 Signaling Pathway (AID 357; active means well fitted curve in either direction with a large enough effect, not every such curve was filed as active); conditions: ME-180 AP-1-bla reporter, EGF-induced, beta-lactamase ratio, 5 h; at 7.69 µM (top of the series) unless noted
# Procedure, shortened: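 AP-1-bla ME-180 cells with beta-lactamase reporter under AP-1 response element, stimulated with EC50 EGF; compounds titrated, 5 hours at 37 degrees Celsius. CCF4 read at 460/530 nm ratio; positive and negative modulators judged by AC50.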
# [2] = molecular target: Cytochrome P450 1A2 (Homo sapiens) (UniProt P05177); test: p450-cyp1a2 (AID 410; calls by dose curve; further: potency means the concentration at half of the fitted maximal effect)
# Procedure, shortened: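 20nM CYP1A2, 100uM Luciferin-ME (=Km), 100mM KPO4; cpd 10 min RT; +NADPH regen, 60 min RT; stop/detect 20 min; luminescence. Normalized to furafylline 57 uM = full inhibition.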
# [3] = NFAT Signaling Pathway (AID 444; active means well fitted curve in either direction with a large enough effect, not every such curve was filed as active;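 further: carbachol stimulus at about its EC50 of 1 µM final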); conditions: Jurkat NFAT-bla M1, carbachol, beta-lactamase ratio, 5 h; at 7.69 µM (top of the series) unless noted
# Procedure, shortened: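 Jurkat cells with NFAT-driven β-lactamase reporter and co-expressed M1 receptor, stimulated with carbachol (final 1 uM, ~EC50), compound titration, 5 h at 37 °C. CCF4 loaded 1 h at RT; 460/530 nm ratio gave %activity and AC50.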
# [4] = Stat Signaling Pathway (AID 446; active means well fitted curve in either direction with a large enough effect, not every such curve was filed as active;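 further: ME-180 cervical cancer cells given 40 pM IL-6 alongside compound; SIE-controlled beta-lactamase reporter measured as 460/530 nm FRET emission ratio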); conditions: ME-180 SIE beta-lactamase reporter, IL-6 stimulated, 5 h; at 7.69 µM (top of the series) unless noted
# Procedure, shortened: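 Emission at 460 and 530 nm (excitation 405 nm) reports SIE-controlled beta-lactamase in ME-180 cells. Cells received compound with 40 pM IL-6 for 5 hrs at 37 C; data scaled between 300 pM IL-6 and 125 nM JAK-inhibitor controls.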
# [5] = molecular target: Glucocorticoid receptor (Homo sapiens) (UniProt P04150); test: GR-GFP Redistribution (AID 450;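 active means compounds whose dose series gives a full or clear partial fitted curve of increased nuclear translocation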; further: potency means the concentration at half of the fitted maximal effect); conditions: U2OS GR-GFP nuclear translocation, laser cytometry, 2 h
# [6] = molecular target: Glucocorticoid receptor (Homo sapiens) (UniProt P04150); test: GR-EFC Redistribution (AID 451; calls by dose curve; further: potency means the concentration at half of the fitted maximal effect); conditions: CHO-K1 GR-EFC translocation, beta-gal luminescence, 2 h
# Procedure, shortened: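 CHO-K1 cells expressing nuclear EA and GR-ED fragments of b-gal; compounds titrated up to 46 uM final, 2 h at 37 C. GR nuclear translocation read as complemented b-gal luminescence after 1 h RT detection.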
# [7] = molecular target: Mitogen-activated protein kinase 10 (Mus musculus) (UniProt Q61831); test: JNK3 AlphaScreen Assay (AID 530; active means well fitted curve in either direction with a large enough effect, not every such curve was filed as active;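 further: kinase came from lysate of stimulated human HepG2 cells; signal reports phosphorylation of biotinylated GST-cJun 1-79 at Ser73 with 10 µM ATP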)
# Procedure, shortened: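 HepG2 lysate (IL-1b/TNFa pre-activated) + biotin-GST-cJun 1-79 + anti-pSer73 cJun; cpd titration, 15 min RT; ATP 10 uM start; Tris pH 7.6, MgCl2, DTT, vanadate; beads in EDTA buffer; AlphaScreen.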
# [8] = molecular target: 3',5'-cyclic-AMP phosphodiesterase 4B (Homo sapiens) (UniProt Q07343); test: qHTS Assay for Inhibitors of PDE-IV (AID 607; active means well fitted activation curve with a large enough effect in the main read-out, with a control signal flat, not every such curve was filed as active)
# Procedure, shortened: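 The readout is membrane depolarisation from a cAMP-sensing CNG channel, detected with a potential dye at ex 535/em 590. Cells were HEK293-derived (endogenous PDE-IV) at 1000 cells/well, titrated up to 22.9 uM final.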
# [9] = molecular target: Guanine nucleotide-binding protein G(i) subunit alpha-1 (Homo sapiens) (UniProt P63096); test: qHTS Assay for Inhibitors of RGS12 GoLoco Motif Activity (Green Fluorophore) (AID 879);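 further: negative values mean loss of peptide binding seen as reduced polarization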
# Procedure, shortened: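 A drop in FITC polarization marked displacement of the FITC-tagged RGS12 GoLoco peptide (10 nM) from Gαi1 (50 nM). Compounds were incubated 10 min at room temperature in Tris pH 7.5 buffer containing 150 mM NaCl, 0.1 mM GDP and 0.05% NP40; unlabeled peptide titration served as control.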
# [10] = molecular target: Muscarinic acetylcholine receptor M1 (Rattus norvegicus) (UniProt P08482); test: qHTS Assay for Antagonists of Acetylcholine Muscarinic M1 Receptor: Measurement of IP-One Response (AID 944); further: nearly all actives have a fitted effect of over 75% in size
# Procedure, shortened: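 Read-out: HTRF competition between d2-IP1 and Eu-cryptate anti-IP1 antibody, emission 620 and 665 nm. Stimulus was carbachol, EC80 (200 nM), for 30 min in M1-CHO cells (rat receptor), after 10 min compound pre-treatment.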
# [11] = molecular target: Pyruvate kinase PKM (Homo sapiens) (UniProt P14618); test: qHTS Assay for Activators of Human Muscle Pyruvate Kinase (AID 954; active means well fitted curve in the direction sought with a large enough effect, not every such curve was filed as active)
# Procedure, shortened: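 PKM2, human, >95% pure, 0.1 nM; PEP 0.5 mM (Km), ADP 0.1 mM; 50 mM imidazole pH 7.2, 50 mM KCl, 0.01% Tween 20, 0.05% BSA; 1 h RT; luciferase luminescence readout.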
# [12] = molecular target: alpha-glucosidase (Oryza sativa, rice) (UniProt Q653V4); test: Counterscreen for Glucocerebrosidase Inhibitors: qHTS Assay for Rice alpha-Glucosidase at pH 5.0 (AID 997)
# Procedure, shortened: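 Endpoint fluorogenic assay at pH 5.0: compounds (0.7 nM to 77 uM) titrated against 4 nM rice enzyme and 400 uM 4-MU-alpha-glucoside for 20 min at room temperature; NaOH/glycine stop, read ex 365/em 440 nm, Hill-fitted AC50.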
# [13] = molecular target: Alpha-galactosidase A (Homo sapiens) (UniProt P06280); test: Counterscreen for Glucocerebrosidase Inhibitors: qHTS Assay for Human alpha-Galactosidase at pH 4.5 (AID 992)
# Procedure, shortened: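 Fluorogenic 4-MU alpha-D-galactoside (80 uM) hydrolysis, 2 nM enzyme, pH 4.5 citrate buffer + 0.005% Tween-20; 20 min RT; NaOH/glycine pH 10 stop; Ex365/Em440. Compounds titrated 0.7 nM–77 uM; Hill-equation AC50.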
# [14] = molecular target: Cytochrome P450 3A4 (Homo sapiens) (UniProt P08684); test: qHTS Assay for Activators of Cytochrome P450 3A4 (AID 885); further: nearly all actives have a fitted effect of over 65% in size
# Procedure, shortened: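 Activators are scored by enhanced luminescence from CYP3A4 conversion of luciferin-PPXE (25uM, equal to KM) to luciferin, after 60 min at RT with an NADPH-regenerating system.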
# [15] = qHTS Assay for Identification of Small Molecule Agonists for Thrombopoietin (TPO) Signaling Pathway (AID 917)
# Procedure, shortened: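 Cell-based luciferase reporter screen. Mouse Ba/F3 line stably expressing human TPO receptor; IL-3 removed overnight before plating. Co-treatment with compound and EC50 TPO (26 pM), 24 hrs at 37 C, then luminescence.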
# [16] = qHTS Assay for Identification of Small Molecule Antagonists for NFkB Signaling Pathway (AID 895; active means well fitted inhibition curve with a large enough effect in the signal ratio, with a control signal flat, not every such curve was filed as active; the % refers to the signal ratio)
# Procedure, shortened: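 ME-180 NFkB-bla cells (beta-lactamase under NFkB response element), plated overnight, treated with compound then 10 pM TNF alpha (about EC50) for 5 hrs at 37 C. LiveBLAzer FRET read at 460/530 nm emission, 405 nm excitation.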
# [17] = molecular target: Pyruvate kinase (Leishmania mexicana) (UniProt Q27686); test: qHTS Validation Assay for Inhibitors of Leishmania Mexicana Pyruvate Kinase (AID 945)
# Procedure, shortened: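 Read-out: luminescence from PKLight stop/detection reagent, data normalized to DMSO. Reaction: 0.2 nM E451W LmPYK, 0.5 mM PEP, 0.1 mM ADP, pH 7.2, 1 h room temperature.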
# [18] = molecular target: Cytochrome P450 2C9 (Homo sapiens) (UniProt P11712); test: qHTS Assay for Inhibitors and Substrates of Cytochrome P450 2C9 (AID 883); further: nearly all actives have a fitted effect of over 60% in size
# Procedure, shortened: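 Signal: luciferase luminescence reporting luciferin produced by CYP2C9. Conditions: 10nM enzyme, Luciferin-H 100uM at KM, 25mM KPO4, 37C, 60 min NADPH-driven reaction. Reference: 57uM sulphaphenazole as 100% inhibition.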
# [19] = molecular target: Cytochrome P450 2D6 (Homo sapiens) (UniProt P10635); test: qHTS Assay for Inhibitors and Substrates of Cytochrome P450 2D6 (AID 891);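 further: luciferin methyl ether substrate demethylated by CYP2D6 with NADPH regeneration; nearly all actives have a fitted effect of over 60% in size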
# Procedure, shortened: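 Luminescent read-out of luciferin formed by 5 nM human CYP2D6 demethylating 30 uM Luciferin-ME EGE (Km level) over 60 min at room temperature after NADPH regeneration addition. Data normalized to full inhibition by 1.43 uM quinidine.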
# [20] = molecular target: Cytochrome P450 2C19 (Homo sapiens) (UniProt P33261); test: qHTS Assay for Inhibitors and Substrates of Cytochrome P450 2C19 (AID 899); further: nearly all actives have a fitted effect of over 60% in size
# Procedure, shortened: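 Signal comes from luciferase acting on luciferin released by CYP2C19-mediated hydroxylation of Luciferin-H EGE, 10uM (KM). Assay mix: 5nM enzyme, 50mM KPO4; 60 min at 37C with NADPH regeneration. Data normalized against 57uM ketoconazole.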
# Chain of Cytochrome P450 1A2 (Homo sapiens) (P05177 whole entry, looked up): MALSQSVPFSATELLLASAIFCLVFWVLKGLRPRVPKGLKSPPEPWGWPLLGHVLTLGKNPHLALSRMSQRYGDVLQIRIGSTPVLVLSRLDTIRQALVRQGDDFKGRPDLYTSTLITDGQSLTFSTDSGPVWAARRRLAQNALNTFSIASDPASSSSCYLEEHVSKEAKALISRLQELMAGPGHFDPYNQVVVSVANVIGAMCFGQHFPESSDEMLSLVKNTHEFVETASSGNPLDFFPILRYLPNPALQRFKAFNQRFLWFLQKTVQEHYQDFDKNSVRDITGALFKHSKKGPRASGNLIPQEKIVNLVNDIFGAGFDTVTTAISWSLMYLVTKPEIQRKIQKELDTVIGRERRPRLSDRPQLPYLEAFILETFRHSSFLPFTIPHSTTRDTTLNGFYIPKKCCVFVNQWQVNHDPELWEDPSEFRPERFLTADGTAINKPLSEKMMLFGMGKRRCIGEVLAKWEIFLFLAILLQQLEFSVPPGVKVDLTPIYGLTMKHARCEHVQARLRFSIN
# Chain of Guanine nucleotide-binding protein G(i) subunit alpha-1 (Homo sapiens) (P63096 whole entry, looked up): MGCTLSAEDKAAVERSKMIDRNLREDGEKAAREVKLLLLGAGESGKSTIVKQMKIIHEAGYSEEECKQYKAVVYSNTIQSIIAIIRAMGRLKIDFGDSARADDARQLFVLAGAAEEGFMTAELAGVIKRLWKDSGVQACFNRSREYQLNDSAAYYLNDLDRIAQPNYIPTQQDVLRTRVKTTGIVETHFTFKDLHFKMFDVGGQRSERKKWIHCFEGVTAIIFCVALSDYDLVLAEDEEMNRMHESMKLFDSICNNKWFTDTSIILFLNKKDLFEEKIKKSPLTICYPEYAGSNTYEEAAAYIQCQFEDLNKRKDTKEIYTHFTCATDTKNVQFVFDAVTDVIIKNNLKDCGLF
# Chain of Pyruvate kinase (Leishmania mexicana) (Q27686 2-499 E452W): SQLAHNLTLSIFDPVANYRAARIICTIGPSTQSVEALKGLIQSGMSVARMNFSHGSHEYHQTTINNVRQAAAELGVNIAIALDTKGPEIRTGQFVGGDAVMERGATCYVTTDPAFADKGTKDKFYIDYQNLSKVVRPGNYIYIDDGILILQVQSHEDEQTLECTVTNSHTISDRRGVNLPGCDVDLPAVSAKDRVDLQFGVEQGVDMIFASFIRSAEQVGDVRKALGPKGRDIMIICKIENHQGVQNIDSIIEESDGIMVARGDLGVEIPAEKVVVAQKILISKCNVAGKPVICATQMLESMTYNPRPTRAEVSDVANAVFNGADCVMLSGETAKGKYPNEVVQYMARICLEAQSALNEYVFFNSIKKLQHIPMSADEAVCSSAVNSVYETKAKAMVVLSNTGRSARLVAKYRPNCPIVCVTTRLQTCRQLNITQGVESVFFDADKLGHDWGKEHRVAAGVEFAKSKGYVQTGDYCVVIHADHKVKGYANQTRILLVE
# Chain of 3',5'-cyclic-AMP phosphodiesterase 4B (Homo sapiens) (Q07343 whole entry, looked up): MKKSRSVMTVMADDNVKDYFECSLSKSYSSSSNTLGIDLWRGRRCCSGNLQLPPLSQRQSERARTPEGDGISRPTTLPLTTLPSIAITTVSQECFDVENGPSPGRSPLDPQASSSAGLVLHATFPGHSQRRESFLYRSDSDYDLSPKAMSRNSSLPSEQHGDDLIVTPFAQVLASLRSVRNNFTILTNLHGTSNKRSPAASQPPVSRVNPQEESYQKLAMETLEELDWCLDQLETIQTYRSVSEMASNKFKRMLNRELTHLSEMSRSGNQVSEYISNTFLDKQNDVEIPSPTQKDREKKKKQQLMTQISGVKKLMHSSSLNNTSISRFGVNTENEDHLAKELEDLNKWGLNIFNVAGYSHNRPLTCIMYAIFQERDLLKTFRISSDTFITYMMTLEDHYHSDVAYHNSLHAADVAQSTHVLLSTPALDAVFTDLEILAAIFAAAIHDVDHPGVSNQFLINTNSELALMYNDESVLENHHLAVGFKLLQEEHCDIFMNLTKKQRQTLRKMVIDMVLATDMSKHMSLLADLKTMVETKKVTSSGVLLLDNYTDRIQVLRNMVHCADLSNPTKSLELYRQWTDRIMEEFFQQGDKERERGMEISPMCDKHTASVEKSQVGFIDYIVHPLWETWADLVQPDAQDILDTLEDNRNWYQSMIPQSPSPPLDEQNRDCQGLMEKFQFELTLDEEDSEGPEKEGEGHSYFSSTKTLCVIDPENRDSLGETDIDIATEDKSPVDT
# Chain of Cytochrome P450 3A4 (Homo sapiens) (P08684 whole entry, looked up): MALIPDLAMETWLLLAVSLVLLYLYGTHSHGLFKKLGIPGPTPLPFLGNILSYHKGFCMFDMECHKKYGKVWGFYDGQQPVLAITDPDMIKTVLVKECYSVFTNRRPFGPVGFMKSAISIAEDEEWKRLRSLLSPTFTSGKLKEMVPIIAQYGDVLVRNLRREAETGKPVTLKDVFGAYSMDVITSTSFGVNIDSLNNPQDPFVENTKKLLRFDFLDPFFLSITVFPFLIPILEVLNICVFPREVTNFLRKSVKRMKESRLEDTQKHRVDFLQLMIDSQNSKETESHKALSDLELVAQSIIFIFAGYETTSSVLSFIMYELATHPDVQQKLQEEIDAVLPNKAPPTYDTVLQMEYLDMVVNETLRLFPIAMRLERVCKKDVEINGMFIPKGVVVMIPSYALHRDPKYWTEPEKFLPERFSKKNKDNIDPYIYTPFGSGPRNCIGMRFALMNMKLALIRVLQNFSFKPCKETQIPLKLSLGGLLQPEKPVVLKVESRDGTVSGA
# Chain of Muscarinic acetylcholine receptor M1 (Rattus norvegicus) (P08482 whole entry, looked up): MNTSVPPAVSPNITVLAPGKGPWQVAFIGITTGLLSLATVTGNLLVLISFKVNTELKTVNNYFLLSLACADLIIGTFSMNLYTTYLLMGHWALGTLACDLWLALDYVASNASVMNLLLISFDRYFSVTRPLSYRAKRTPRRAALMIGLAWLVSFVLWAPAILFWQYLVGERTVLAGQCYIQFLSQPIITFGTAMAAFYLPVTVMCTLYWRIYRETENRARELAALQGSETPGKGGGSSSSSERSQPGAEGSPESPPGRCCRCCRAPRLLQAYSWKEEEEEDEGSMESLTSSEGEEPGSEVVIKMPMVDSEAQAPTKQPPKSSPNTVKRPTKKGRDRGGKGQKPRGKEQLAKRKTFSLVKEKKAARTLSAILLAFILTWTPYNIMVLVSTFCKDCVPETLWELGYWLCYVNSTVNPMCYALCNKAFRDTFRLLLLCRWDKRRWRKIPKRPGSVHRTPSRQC
# Chain of Alpha-galactosidase A (Homo sapiens) (P06280 whole entry, looked up): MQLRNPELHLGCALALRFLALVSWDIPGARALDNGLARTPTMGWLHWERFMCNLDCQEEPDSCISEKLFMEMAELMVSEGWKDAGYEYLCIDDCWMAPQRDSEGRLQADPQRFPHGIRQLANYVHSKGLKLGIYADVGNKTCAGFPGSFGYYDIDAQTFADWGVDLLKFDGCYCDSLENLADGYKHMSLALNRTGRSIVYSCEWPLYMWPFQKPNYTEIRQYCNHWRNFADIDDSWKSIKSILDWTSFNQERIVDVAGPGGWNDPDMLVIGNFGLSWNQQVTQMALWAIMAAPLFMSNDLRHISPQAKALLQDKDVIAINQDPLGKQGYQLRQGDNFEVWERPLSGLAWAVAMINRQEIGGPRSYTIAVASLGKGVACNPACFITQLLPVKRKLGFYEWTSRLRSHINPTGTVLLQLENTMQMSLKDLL
# Chain of Glucocorticoid receptor (Homo sapiens) (P04150 whole entry, looked up, the tested form may be a part): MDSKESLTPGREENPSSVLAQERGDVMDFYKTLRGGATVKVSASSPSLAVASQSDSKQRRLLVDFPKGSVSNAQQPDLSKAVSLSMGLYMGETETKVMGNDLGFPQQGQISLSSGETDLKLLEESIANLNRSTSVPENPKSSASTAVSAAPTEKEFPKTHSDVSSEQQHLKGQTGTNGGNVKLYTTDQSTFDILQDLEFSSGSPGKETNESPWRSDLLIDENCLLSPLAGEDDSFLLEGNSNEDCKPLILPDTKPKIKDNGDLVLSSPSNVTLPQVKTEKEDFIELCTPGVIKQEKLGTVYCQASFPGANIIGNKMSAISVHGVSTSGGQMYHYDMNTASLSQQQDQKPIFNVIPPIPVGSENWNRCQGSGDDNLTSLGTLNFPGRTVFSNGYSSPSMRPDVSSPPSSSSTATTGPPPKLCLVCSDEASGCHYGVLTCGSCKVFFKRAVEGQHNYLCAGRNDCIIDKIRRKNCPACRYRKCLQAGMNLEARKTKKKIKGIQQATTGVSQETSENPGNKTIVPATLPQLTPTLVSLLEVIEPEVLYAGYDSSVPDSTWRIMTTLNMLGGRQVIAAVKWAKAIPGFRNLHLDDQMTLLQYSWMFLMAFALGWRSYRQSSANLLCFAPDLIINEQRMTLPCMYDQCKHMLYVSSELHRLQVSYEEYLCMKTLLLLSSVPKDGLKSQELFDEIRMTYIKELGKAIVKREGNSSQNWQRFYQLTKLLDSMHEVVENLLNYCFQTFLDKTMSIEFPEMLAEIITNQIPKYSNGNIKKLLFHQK
# Chain of Pyruvate kinase PKM (Homo sapiens) (P14618 whole entry, looked up): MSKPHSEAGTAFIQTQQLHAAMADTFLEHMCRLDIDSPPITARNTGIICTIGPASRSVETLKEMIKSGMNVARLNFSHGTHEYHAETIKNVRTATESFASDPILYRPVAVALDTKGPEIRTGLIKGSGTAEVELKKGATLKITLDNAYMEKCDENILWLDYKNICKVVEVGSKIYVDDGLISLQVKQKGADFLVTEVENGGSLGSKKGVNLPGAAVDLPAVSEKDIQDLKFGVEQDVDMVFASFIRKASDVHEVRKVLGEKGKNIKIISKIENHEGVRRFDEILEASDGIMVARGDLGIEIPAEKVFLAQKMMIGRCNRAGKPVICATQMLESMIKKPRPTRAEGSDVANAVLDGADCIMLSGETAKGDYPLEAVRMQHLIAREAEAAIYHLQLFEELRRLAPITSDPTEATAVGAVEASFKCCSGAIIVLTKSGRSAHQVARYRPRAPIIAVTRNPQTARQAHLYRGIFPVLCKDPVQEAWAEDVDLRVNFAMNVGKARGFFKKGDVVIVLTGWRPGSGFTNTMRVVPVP
Structure (SMILES),"activity change, negative = inhibition [1]",Potency [2],"activity change, negative = inhibition [3]","activity, negative = inhibition [4]",Potency [5],Potency [6],Potency [7],Potency [8],outcome [9],Potency [10],outcome [11],Potency [12],outcome [13],Potency [14],outcome [15],Potency [16],outcome [17],Potency [18],Potency [19],Potency [20]
CN(C)C(=O)/N=N\C(=O)N(C)C,9.37% [at 38 µM],inactive,-14.2% [at 38 µM],5.55% [at 38 µM],> 46 µM,> 46 µM,inactive,inactive,inactive,inactive,inactive,inactive,–,–,–,–,–,–,–,–
Nc1nc(Nc2ccccc2)nc2c1ncn2[C@@H]1O[C@@H](CO)[C@H](O)[C@@H]1O,-5.61% [at 38 µM],31.6 µM (active),-0.881% [at 38 µM],0.406% [at 38 µM],> 46 µM,> 46 µM,inactive,inactive,inactive,inactive,inactive,inactive,inactive,–,–,–,–,–,–,–
O=C(O)/C=C\c1cnc[nH]1,4.19% [at 38 µM],inactive,9.72% [at 38 µM],3.14% [at 38 µM],> 46 µM,> 46 µM,inactive,inactive,inactive,inactive,inactive,inactive,inactive,inactive,inactive,–,–,–,–,–
C[C@@H]1O[C@@H](n2cc(F)c(=O)[nH]c2=O)[C@H](O)[C@@H]1O,-3.92% [at 38 µM],inactive,3.74% [at 38 µM],21.9% [at 38 µM],> 46 µM,> 46 µM,inactive,inactive,inactive,inactive,inactive,inactive,–,–,inactive,inactive,–,–,–,–
NC(N)=N[C@H](CCC(=O)O)C(=O)O,-11% [at 38 µM],inactive,-4.2% [at 38 µM],0.861% [at 38 µM],> 46 µM,> 46 µM,inactive,inactive,inactive,inactive,inactive,inactive,inactive,inactive,inactive,–,–,–,–,–
CCCCC/C=C\C[C@H](O)/C=C\c1cccc(C[C@H](O)CCCCO)n1,-11.3% [at 38 µM],inactive,-9.64% [at 38 µM],54.3% [at 38 µM],> 46 µM,> 46 µM,inactive,inactive,inactive,–,inactive,inactive,inactive,inactive,inactive,–,inactive,–,–,–
Nc1ccc(CCNc2ncnc3c2ncn3[C@@H]2O[C@@H](CO)[C@H](O)[C@@H]2O)cc1,-2.21% [at 38 µM],inactive,3.61% [at 38 µM],17.4% [at 38 µM],> 46 µM,> 46 µM,inactive,inactive,inactive,–,inactive,inactive,inactive,inactive,inactive,–,inactive,–,–,–
CN1C[C@@H](O)[C@@H](O)[C@@H](O)[C@@H]1CO,0.324% [at 38 µM],inactive,16.3% [at 38 µM],-5.85% [at 38 µM],> 46 µM,> 46 µM,inactive,inactive,–,–,–,–,–,–,–,–,–,inactive,inactive,inactive
CNc1ncnc2c1ncn2[C@@H]1O[C@@H](CO)[C@H](O)[C@@H]1O,-19.9% [at 38 µM],inactive,0.83% [at 38 µM],-6.86% [at 38 µM],> 46 µM,> 46 µM,inactive,inactive,inactive,–,inactive,inactive,inactive,–,–,–,inactive,–,–,–
CSC(N)=NCCC[C@@H](N)C(=O)O,19.2% [at 38 µM],inactive,6.92% [at 38 µM],10.5% [at 38 µM],> 46 µM,> 46 µM,inactive,inactive,inactive,inactive,inactive,inactive,–,–,–,–,inactive,–,–,inactive
O=C(O)CC[C@@H](NC(=O)c1ccccc1C(=O)O)C(=O)O,10.1% [at 38 µM],inactive,6.53% [at 38 µM],-11.8% [at 38 µM],> 46 µM,> 46 µM,inactive,inactive,inactive,inactive,inactive,inactive,inactive,–,inactive,–,–,–,–,–
